Results published in the supplement of paper PMC11417369.
± gives the standard deviation of the averaged measurements. Whole data set: some 25,000 sequences, median “ln(normalized median fluorescence intensity)” near 8.9, cut for the highest 2% near 10. This is one part of a sample in which the highest values are shown more often than they occur.

test system: PfAP2-LT AP2 domain (GST-tagged); assay: gcPBM binding intensity (ln(normalized median fluorescence intensity)); higher = stronger DNA binding
Method in brief: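 Binding intensity is the highest Masliner-normalised natural-log median intensity over replicate spots in either probe orientation. To obtain it, GST-tagged P. falciparum DNA-binding domains made in E. coli were incubated for 1 h on an Agilent 4 × 180k array of primer-extended double-stranded 36-bp intergenic genomic probes plus negative controls. Detection used Alexa488 anti-GST antibody with scanning at 488 nm.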

Row | Sequence | gcPBM binding intensity (ln)
1 | TTTTTTTTTGAAAAAAGTACTTAATTTTTAAGAAGA [XGTACX_site3591] | 7.83 ± 0.3
2 | ATTTTAACTCCCCTTAATCTATTGTATATATATATA [CACACA_negctrl_site208] | 8.88 ± 0.29
3 | TATAAAATAAATAACAAAAAAAATAAAATAAAAATA [TGCATGCA_negctrl_site297] | 8.6 ± 0.7
4 | TTTACATTAAATCACGCACACAAAAAAAAAAAAAAA [CACACA_site2418] | 8.94 ± 0.37
5 | ATAAAAAGGAAACACACACACACACCCATATATATA [CACACA_site904] | 10.41 ± 0.042
6 | TCATCATATTATATATGTACATATATAATAATTTAT [XGTACX_site1625] | 8.62 ± 0.42
7 | TAAACAGAAGCACATACACACACTCAAAAAAAAAAA [CACACA_site3051] | 9.53 ± 0.39
8 | TTTTTATTTATTAATACACACACACCCACCCACAAA [CACACA_site7965] | 9.805 ± 0.064
9 | AAATAAAACAGACACACACACACATACACAAAAAAA [CACACA_site7753] | 10.1 ± 0.22
10 | ATTTTTTCTTATAAAAAAGAAAAAGAAAAAGAAAAA [CACACA_negctrl_site1216] | 8.02 ± 0.42
11 | GAGCCCAAAAAATTAGGTACGTATAAAGAGGTATTT [XGTACX_site5348] | 8.8 ± 0.54
12 | AAAAAAAAAAAAAAAACACACATATATATATATATA [CACACA_site2436] | 10.095 ± 0.0071
13 | ATAAATTAACATTAAAGTACATTTTAATAAATATTA [XGTACX_site3647] | 8.31 ± 0.52
14 | CATACTCACCAACACACACACACACCCATATAGAAT [CACACA_site592] | 10.2 ± 0.28
15 | TATATATATGGACACACACACATATATATATATTTT [CACACA_site5409] | 9.67 ± 0.23
16 | GAAATGGGTAAACATACACACACACCGATATATATA [CACACA_site8610] | 9.87 ± 0.23
17 | TTAAACTTGAAACACACACACACACCGATATAAAAA [CACACA_site4578] | 10.06 ± 0.085
18 | AAAAAAAAAAAACACACACACACATACACATACATA [CACACA_site2858] | 10.1 ± 0.22
19 | TTTATAAACAAATGAACACACAAACATATATATATA [CACACA_site5713] | 9.33 ± 0.24
20 | TTTTTAGAAAAGGTTATAAAAAATTAATTGAAAAAA [GTGCAC_negctrl_site289] | 8.05 ± 0.47
21 | CATATATAGATATATACACACATACATACATACATA [CACACA_site7748] | 9.3 ± 0.27
22 | ATATTATATTATATAACACACATTTTTCATAACACT [CACACA_site407] | 8.95 ± 0.34
23 | TGGGAAAAAATATATGCACACCCCCCAAAAAAAAAA [CACACA_site8696] | 10.48 ± 0.071

Row | Sequence | gcPBM binding intensity (ln)
24 | ATACAAAAAGTAAAAAGTACTTAACTAAATATATAA [XGTACX_site2335] | 8.74 ± 0.56
25 | AAAAAAAAAAAAAACACACACACACGCATACAAAAT [CACACA_site6794] | 10.2 ± 0.13
26 | ATAAAATCTTAATCAACAAACAAACAAAAAAAAAAT [CACACA_negctrl_site1161] | 8.77 ± 0.48
27 | TCAAAGCACCCATACACACACATATATATATATATA [CACACA_site4317] | 10.2 ± 0.18
28 | TACAGAATTGTATATAGTACATAAAACAATATATAT [XGTACX_site7275] | 8.88 ± 0.4
29 | CAAAGGGAAATTAACACACACATATATATATATATA [CACACA_site2453] | 10.3 ± 0.2
30 | TTTCCCCCATATAATGAACACACACCCTCCTCATAA [CACACA_site8110] | 9.84 ± 0.41
31 | ATTCATACATGCACACGTACATATTTAAATATAAAA [XGTACX_site8388] | 9.04 ± 0.36
32 | AAATTTGGCAAACACACACACACACCCACACCCACA [CACACA_site8095] | 10.4 ± 0.19
33 | TATTTTTTTGTGTTTGGTACACACGTTATAAAAAAT [XGTACX_site2655] | 8.8 ± 0.36
34 | TTTAATTTGTTATACACACACAAAAAAAATTATAAA [CACACA_site3937] | 8.93 ± 0.46
35 | TAGATACAGAAACACACACACACATACATATATACA [CACACA_site3437] | 9.97 ± 0.24
36 | CATAATAGTTATAAAATACACACCAGGCATGATAAA [CACACA_site329] | 9 ± 0.4
37 | CAATATAAAAAACACACGCACACAAAAAAAAAAAAA [CACACA_site3521] | 9.46 ± 0.42
38 | TATATTTATAAGTGTACACATTATATAAATCCCTAT [CACACA_site6122] | 8.65 ± 0.42
39 | TACACAAAAATAAACACACACACATATATATATATA [CACACA_site1000] | 9.79 ± 0.23
40 | TGAAATGATATATAAACACACATATATATATATATA [CACACA_site3511] | 9.62 ± 0.25
41 | ATATTATTTTATTTTTGTACAGATATCTTTAAAAAA [XGTACX_site3734] | 8.42 ± 0.37
42 | TTTTTTTTTTTAAGGTGTACAATAAAAATTTATGCA [XGTACX_site8860] | 8.23 ± 0.35
43 | CACATATATACACATACACACACACCCATACACCCA [CACACA_site8505] | 10.1 ± 0.25
44 | TATTTATTAAAACACACACACACACCGACAAAATAA [CACACA_site4293] | 9.97 ± 0.25
45 | ATAAGAAGAAGAAAAACACACATATGTAGATATATA [CACACA_site7469] | 9.01 ± 0.42
46 | TATATATAATATGAATGTACACAAAAAGGTAATACA [XGTACX_site6202] | 9.11 ± 0.62

Row | Sequence | gcPBM binding intensity (ln)
47 | TAATTATGCAGACACACACACACACCCAACTAAAAA [CACACA_site2569] | 9.96 ± 0.23
48 | TTTATTAAACTTGACACACACACACCCACATATATA [CACACA_site760] | 9.8 ± 0.28
49 | AAATAAATAAATAAATAAACAAATATGTATAAATGG [XGTACX_negctrl_site153] | 8.85 ± 0.51
50 | AAAATATATGAAAACAGTACATATAAAAATTAAAAA [XGTACX_site2594] | 8.75 ± 0.64
51 | ATAAAGCACACCGACACACACATATATATATATATA [CACACA_site1047] | 10.54 ± 0.099
52 | GGAATATTAATAAGAGTGCATTTTGTATTCAATATG | 8.66 ± 0.41
53 | ATAGCTTTTATTTAAAGTACAAAAAGGATGTTGAAA [XGTACX_site3810] | 8.46 ± 0.44
54 | ATACTAAAAAGTATCTGTACTTATTTTAAAAATAAA [XGTACX_site4116] | 8.19 ± 0.53
55 | ATTTTTTTTGTTTATTCTTATGTGGTTATTAAATTA [CACACA_negctrl_site1000] | 8.72 ± 0.52
56 | TTAATAACAAAATAAACACACATATATAAATCCACA [CACACA_site1590] | 9.09 ± 0.38
57 | TATACACGCGGACACACACACACACGCAAAAAAAAA [CACACA_site6377] | 10 ± 0.23
58 | TATATATATATATATTGTACACATACATGTAGTTTT [XGTACX_site4848] | 9.48 ± 0.49
59 | ATTTTTATTTTATATACACACAATAATAATATAATA [CACACA_site4015] | 8.62 ± 0.36
60 | AAACAAAATGGTAACACACACATATATATATATATA [CACACA_site1939] | 10.09 ± 0.021
61 | AAAAATGAGAAACACACACACATATATATATATATA [CACACA_site2228] | 9.94 ± 0.19
62 | AGATCATAATATTATACACACATTATATATCTGTAA [CACACA_site4925] | 9.14 ± 0.26
63 | TTTATTTCCTTTTTGTGTACATATATATGTAATTCA [XGTACX_site1718] | 8.78 ± 0.53
64 | TATAATCCATAAGAAGCACACACATATATATATATT [CACACA_site8394] | 9.41 ± 0.3
65 | CAAAAGCGATACGGCACACATTTCCTGTTTAAATGA [CACACA_site5519] | 8.99 ± 0.58
66 | TAAAACATAAGAGACACACACACATATATATATATA [CACACA_site3643] | 10.1 ± 0.16
67 | CAAGCACAGAAACACACACACACACCGACACAGACA [CACACA_site4359] | 10.1 ± 0.15
68 | TAACAAAAAGCACTTAGTACATATATATATATATAT [XGTACX_site1099] | 9.88 ± 0.44
69 | TACACATACAGACATACACACATACACATATACACA [CACACA_site6918] | 9.85 ± 0.23

Row | Sequence | gcPBM binding intensity (ln)
70 | AGGATATGCAGACACACACACATATAGATTTATATA [CACACA_site7100] | 9.56 ± 0.43
71 | AATACATACAGACACACACACACATATAAATAAATA [CACACA_site7642] | 10.1 ± 0.38
72 | TAAATACAGACATATACACACATATATATATATATA [CACACA_site4382] | 9.925 ± 0.0071
73 | ATATATATATATATATGTACATATTTTATAACTGTA [XGTACX_site5395] | 9.72 ± 0.35
74 | AACCAGTTGATGTGTACACATATAGTAATAATTTTA [CACACA_site5564] | 9.16 ± 0.52
75 | ATGCAAATGTGCATCACACACACTAATGGGTATGTA [CACACA_site2893] | 9.41 ± 0.31
76 | TACAGACAGAAATGCACACACATATTTATATTTATA [CACACA_site7139] | 9.35 ± 0.3
77 | AAAAAAATAAAAAATATATAAATAATTAATACATGT [GTGCAC_negctrl_site633] | 8.62 ± 0.59
78 | CACAGACACCCATACACACACATACCCATATATATA [CACACA_site5023] | 9.56 ± 0.34
79 | CACGCGCACCAACACACACACACACCCATATATATA [CACACA_site2204] | 10.3 ± 0.4
80 | TTTTTTTTTTTTTGTGCATGTAGATTTATTGTTATA [TGCATGCA_site582] | 8.79 ± 0.39
81 | AAAATTAACCGTAACACACACACATATATATATATA [CACACA_site3964] | 9.96 ± 0.28
82 | AATATAAGCAAATACACACACACATATATATATATA [CACACA_site3805] | 10.29 ± 0.035
83 | AAAAAAATAAAACACACACACAAAAAAATAAAAATA [CACACA_site465] | 9.56 ± 0.3
84 | ATATATTAATATGTGTGTACTTAACCATTCATATGT [XGTACX_site7395] | 9.1 ± 0.4
85 | ATATAAGTTTTTTCTCAAAAAGTATAACGAGCATGA [CACACA_negctrl_site1375] | 8.6 ± 0.4
86 | TGTAAATTTGGCATCACACATAAATAAACATATAAA [CACACA_site4497] | 8.77 ± 0.45
87 | CTGTTTAAAATATAAACACACATTGTTTGCTTTAGA [CACACA_site1301] | 8.71 ± 0.4
88 | ATATTAAACAAACACACACACATATATATATATATA [CACACA_site3383] | 10.2 ± 0.35
89 | TATAAGAAATAAAACCTGATTATAAACCTGTAACCA [CACACA_negctrl_site1302] | 8.63 ± 0.37
